Results filed as inconclusive are left out. Calls of active or inactive are those of the source. The calls were made as follows, unless noted: active = hit-call score of the fitted dose curve at least 0.9, where 1 is the maximum; inactive = score below 0.9.

In one experiment the target is human Vitamin D Receptor (VDR), VDR (gene 7421) (UniProt P11473). Kind of experiment: ATG_VDR_TRANS: Attagene TRANS-FACTORIAL HepG2 Assay for human Vitamin D Receptor (VDR) (AID 2283022; active = hit-call score of the fitted dose curve at least 0.9, where 1 is the maximum).
Sequence of human Vitamin D Receptor (VDR), VDR (gene 7421) (P11473 whole entry, looked up): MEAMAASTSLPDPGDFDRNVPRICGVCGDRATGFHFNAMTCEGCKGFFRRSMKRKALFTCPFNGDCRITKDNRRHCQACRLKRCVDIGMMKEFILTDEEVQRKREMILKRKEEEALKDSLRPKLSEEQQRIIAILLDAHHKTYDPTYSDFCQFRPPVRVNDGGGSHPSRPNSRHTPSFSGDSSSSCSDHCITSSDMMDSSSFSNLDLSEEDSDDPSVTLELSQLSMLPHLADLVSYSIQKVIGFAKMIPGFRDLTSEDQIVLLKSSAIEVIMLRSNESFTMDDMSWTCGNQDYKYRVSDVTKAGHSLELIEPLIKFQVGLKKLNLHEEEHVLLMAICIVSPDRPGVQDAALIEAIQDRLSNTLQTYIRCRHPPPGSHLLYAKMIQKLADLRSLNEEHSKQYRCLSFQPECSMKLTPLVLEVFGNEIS
Settings: not given
The procedure, abridged: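 Fluorescence of labelled reporter cDNA fragments, resolved by capillary electrophoresis, gives mRNA induction after 24 h treatment of HepG2 cells carrying transfected Gal4-fusion reporter units. Activity is fitted in the positive direction with DMSO as baseline.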
Turning to `OC[P+](CO)(CO)CO`, the call was inactive.

Take `COc1nn(C(=O)NS(=O)(=O)c2ccccc2OC(F)(F)F)c(=O)n1C`: the molecule was called inactive.

For `CC(C)(c1ccc(O)c(-c2ccccc2)c1)c1ccc(O)c(-c2ccccc2)c1`, the molecule was called inactive.

Take `O=[N+]([O-])c1c2ccccc2cc2ccccc12`: the molecule was called inactive.

Consider `Cc1ccccc1OP(=O)(Oc1ccccc1)Oc1ccccc1`, for which the result was inactive.

For `C=C(C)C(=O)OCCCCOC(=O)C(=C)C`, the molecule was called inactive.

With `CC(C)CC(C)(c1ccc(O)cc1)c1ccc(O)cc1`, the outcome was inactive.

Take `C[N+](C)(C)Cc1ccccc1`: the call was inactive.

As to `Cc1ccc(OP(=O)(Oc2ccc(C)cc2C)Oc2ccc(C)cc2C)c(C)c1`, the call was inactive.

For the molecule `C=CCOC(F)(C(F)(F)F)C(F)(F)F`, the molecule was classed as inactive.

Take `O=c1oc2ccccc2c(O)c1C(CC(O)c1ccc(-c2ccc(Br)cc2)cc1)c1ccccc1` (configuration not stated): the result was inactive.

In the case of `O=S(=O)(c1ccc(Cl)cc1)c1cc(Cl)c(Cl)cc1Cl`, the molecule was called inactive.

On to `OC(c1ccc(Cl)cc1)(c1ccc(Cl)cc1)c1cccnc1`, for which the molecule was called inactive.

Consider `O=NN1CCOCC1`, for which the molecule was classed as inactive.

For `OC(Cc1ccccc1Cl)(Cn1[nH]cnc1=S)C1(Cl)CC1` (configuration not stated), the molecule was called inactive.

As for `O=c1[nH]c2ccccc2n1C1CCN(CCCC(c2ccc(F)cc2)c2ccc(F)cc2)CC1`, the molecule was called inactive.

On to `CC(C)(C)c1ccc(CCOc2ncnc3ccccc23)cc1`, for which the outcome was inactive.

For the molecule `CCOC(=O)Cc1ccccc1`, the molecule was called inactive.

For the molecule `C=CC(Cl)CCl` (configuration not stated), the result was inactive.

Read-out in a further experiment: not listed separately
Kind of experiment: BSK_3C_SRB: Viability Assessment in the BioMAP Diversity Plus: 3C Assay (AID 2283023).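 Also: fitted both ways against DMSO so a hit may be signal rise or drop.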 The note with it: primary human endothelial cells (HUVEC). The procedure, abridged:
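Cells were dosed with chemical, cultured 24 h, fixed with 10% TCA, stained with 0.1% SRB and read at 560 nm. Human umbilical vein endothelium was used; DMSO served as negative control and baseline.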
Consider `Cc1cc(C)cc(C)c1`, for which the outcome was inactive.

The term AC50 denotes the concentration at which the activity in the assay is half-maximal. As for `Cc1ccccc1OP(=O)(Oc1ccccc1)Oc1ccccc1`, the AC50 was 35.8 µM (active).

With `Cc1ccc(OP(=O)(Oc2ccc(C)cc2C)Oc2ccc(C)cc2C)c(C)c1`, the AC50 was 12 µM (active).

In the case of `O=c1oc2ccccc2c(O)c1C(CC(O)c1ccc(-c2ccc(Br)cc2)cc1)c1ccccc1` (configuration not stated), the AC50 is 10.7 µM (active).

Take `O=S(=O)(c1ccc(Cl)cc1)c1cc(Cl)c(Cl)cc1Cl`: the AC50 was 5.42 µM (active).

For the molecule `OC(Cc1ccccc1Cl)(Cn1[nH]cnc1=S)C1(Cl)CC1` (configuration not stated), the AC50 is 32 µM (active).

Consider `Cc1ccc2nc3sc(=O)sc3nc2c1`, for which the AC50 is 6.71 µM (active).

As for `C=CC(Cl)CCl` (configuration not stated), the result was inactive.

Read-out in the next experiment: Matrix Metallopeptidase 1 (MMP1), MMP1 (gene 4312)
In words: BSK_BE3C_MMP1: BioMAP Diversity Plus: BE3C Assay for Matrix Metallopeptidase 1 (MMP1) Biomarker Activity (AID 2283024). The note with it: primary human bronchial epithelial cells; actives raise or lower the signal. The procedure, abridged:
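Dose cells, wait 24 h, run MMP1 ELISA; cells are human bronchial epithelial primaries. Both increases and decreases relative to DMSO counted.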
On to `Cc1cc(C)cc(C)c1`, for which the result was inactive.

With `Cc1ccccc1OP(=O)(Oc1ccccc1)Oc1ccccc1`, the AC50 is 6.66 µM (active).

On to `Cc1ccc(OP(=O)(Oc2ccc(C)cc2C)Oc2ccc(C)cc2C)c(C)c1`, for which the outcome was inactive.

`O=c1oc2ccccc2c(O)c1C(CC(O)c1ccc(-c2ccc(Br)cc2)cc1)c1ccccc1` (configuration not stated): the AC50 is 9.43 µM (active).

In the case of `O=S(=O)(c1ccc(Cl)cc1)c1cc(Cl)c(Cl)cc1Cl`, the result was inactive.

Take `OC(Cc1ccccc1Cl)(Cn1[nH]cnc1=S)C1(Cl)CC1` (configuration not stated): the result was inactive.

With `Cc1ccc2nc3sc(=O)sc3nc2c1`, the result was inactive.

As for `C=CC(Cl)CCl` (configuration not stated), the outcome was inactive.

Read-out in the next experiment: not listed separately
Kind of experiment: BSK_3C_Vis: BioMAP Diversity Plus: 3C Assay for Morphology Visualization (AID 2283025).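 Also: fitted both ways so gain or loss versus DMSO counts.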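 As to AC50: light microscopy image of cell morphology used as background control.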 Particulars: primary human endothelial cells (HUVEC). The procedure, abridged:
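Endothelial cells from human umbilical vein were treated with test chemicals for 24 h and inspected by light microscopy for changes in cell conformation.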
Turning to `Cc1cc(C)cc(C)c1`, the result was inactive.

Consider `Cc1ccccc1OP(=O)(Oc1ccccc1)Oc1ccccc1`, for which the AC50 is 11.6 µM (active).

For the molecule `Cc1ccc(OP(=O)(Oc2ccc(C)cc2C)Oc2ccc(C)cc2C)c(C)c1`, the result was inactive.

For the molecule `O=c1oc2ccccc2c(O)c1C(CC(O)c1ccc(-c2ccc(Br)cc2)cc1)c1ccccc1` (configuration not stated), the AC50 was 12.6 µM (active).

Take `O=S(=O)(c1ccc(Cl)cc1)c1cc(Cl)c(Cl)cc1Cl`: the AC50 was 13.6 µM (active).

On to `OC(Cc1ccccc1Cl)(Cn1[nH]cnc1=S)C1(Cl)CC1` (configuration not stated), for which the outcome was inactive.

On to `Cc1ccc2nc3sc(=O)sc3nc2c1`, for which the AC50 was 9.8 µM (active).

Consider `C=CC(Cl)CCl` (configuration not stated), for which the outcome was inactive.

Read-out in a further experiment: Pselectin, SELP (gene 6403)
Kind of experiment: BSK_4H_Pselectin: BioMAP Diversity Plus: 4H Assay for Pselectin Biomarker Activity (AID 2283026). The note with it: primary human endothelial cells (HUVEC); actives raise or lower the signal. The procedure, abridged:
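Human vascular endothelium from umbilical vein; P-selectin measured by ELISA at 24 h post-dose, with cytotoxicity checked by sulforhodamine B total-protein staining in parallel cultures (0.1% SRB after 10% TCA fixation, read at 560 nm).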
With `Cc1cc(C)cc(C)c1`, the result was inactive.

Consider `Cc1ccccc1OP(=O)(Oc1ccccc1)Oc1ccccc1`, for which the AC50 was 20 µM (active).

Regarding `Cc1ccc(OP(=O)(Oc2ccc(C)cc2C)Oc2ccc(C)cc2C)c(C)c1`, the AC50 is 12.9 µM (active).

On to `O=c1oc2ccccc2c(O)c1C(CC(O)c1ccc(-c2ccc(Br)cc2)cc1)c1ccccc1` (configuration not stated), for which the AC50 was 6.34 µM (active).

`O=S(=O)(c1ccc(Cl)cc1)c1cc(Cl)c(Cl)cc1Cl`: the result was inactive.

On to `OC(Cc1ccccc1Cl)(Cn1[nH]cnc1=S)C1(Cl)CC1` (configuration not stated), for which the AC50 was 20 µM (active).

In the case of `Cc1ccc2nc3sc(=O)sc3nc2c1`, the AC50 is 3.77 µM (active).

As for `C=CC(Cl)CCl` (configuration not stated), the result was inactive.

Read-out in another experiment: not listed separately
In words: BSK_4H_SRB: Viability Assessment in the BioMAP Diversity Plus: 4H Assay (AID 2283027).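 Also: cells exposed to compound for 24 h before staining.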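 As to AC50: curves fitted both ways versus DMSO so AC50 may be loss or gain.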 The note with it: primary human endothelial cells (HUVEC). The procedure, abridged:
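Human umbilical vein endothelial cells, 24 h after chemical dosing; total protein measured by 0.1% sulforhodamine B staining after 10% TCA fixation, read at 560 nm. Bidirectional fitting against DMSO.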
As for `Cc1cc(C)cc(C)c1`, the outcome was inactive.

Turning to `Cc1ccccc1OP(=O)(Oc1ccccc1)Oc1ccccc1`, the AC50 is 20 µM (active).

For `Cc1ccc(OP(=O)(Oc2ccc(C)cc2C)Oc2ccc(C)cc2C)c(C)c1`, the result was inactive.

As for `O=c1oc2ccccc2c(O)c1C(CC(O)c1ccc(-c2ccc(Br)cc2)cc1)c1ccccc1` (configuration not stated), the AC50 is 12.7 µM (active).

`O=S(=O)(c1ccc(Cl)cc1)c1cc(Cl)c(Cl)cc1Cl`: the outcome was inactive.

As to `OC(Cc1ccccc1Cl)(Cn1[nH]cnc1=S)C1(Cl)CC1` (configuration not stated), the AC50 was 27.8 µM (active).

Take `Cc1ccc2nc3sc(=O)sc3nc2c1`: the AC50 is 6.96 µM (active).

On to `C=CC(Cl)CCl` (configuration not stated), for which the outcome was inactive.

Read-out in another experiment: not listed separately
In words: BSK_BE3C_SRB: Viability Assessment in the BioMAP Diversity Plus: BE3C Assay (AID 2283028).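 As to AC50: fitted both ways so AC50 may mark signal gain or loss versus DMSO.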 The note with it: primary human bronchial epithelial cells. The procedure, abridged:
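Overt cytotoxicity was assessed as total protein in confluent human primary bronchial epithelial cultures 24 h after chemical addition, using 0.1% sulforhodamine B staining read at 560 nm.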
Regarding `Cc1cc(C)cc(C)c1`, the outcome was inactive.

Consider `Cc1ccccc1OP(=O)(Oc1ccccc1)Oc1ccccc1`, for which the outcome was inactive.

As to `Cc1ccc(OP(=O)(Oc2ccc(C)cc2C)Oc2ccc(C)cc2C)c(C)c1`, the result was inactive.

For the molecule `O=c1oc2ccccc2c(O)c1C(CC(O)c1ccc(-c2ccc(Br)cc2)cc1)c1ccccc1` (configuration not stated), the AC50 is 5.05 µM (active).

`O=S(=O)(c1ccc(Cl)cc1)c1cc(Cl)c(Cl)cc1Cl`: the outcome was inactive.

For the molecule `OC(Cc1ccccc1Cl)(Cn1[nH]cnc1=S)C1(Cl)CC1` (configuration not stated), the outcome was inactive.

In the case of `Cc1ccc2nc3sc(=O)sc3nc2c1`, the outcome was inactive.

`C=CC(Cl)CCl` (configuration not stated): the outcome was inactive.

The record behind these values is PubChem BioAssay (EPA / NIEHS).
